Measured values published in PubChem BioAssay AID651673 (Broad Institute, 2012).
The other results are listed elsewhere or left out. The source made the active and inactive calls.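 The calls were made as follows: active = signal drop giving an AC50 within twice the top valid tested concentration of each sample (actives reach about 35 µM in these data); inactive = activity opposite to expected, plus the rest.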

Assay: DNA binding of candidate compounds, dose response, artefact control for RAD54 inhibitor project, biochemical, fluorescence polarization, cherry-pick (AID 651673);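 also: polarization loss reports compound binding to salmon sperm DNA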
Details: Acridine orange-DNA displacement, 20 min; series mostly up to 35 µM

CN1CCN(c2cc(N3CCNCC3)ccc2[N+](=O)[O-])CC1
outcome: inactive
